Reference: PubChem BioAssay AID2100 (National Center for Advancing Translational Sciences (NCATS), 2009)
The campaign covered roughly 300,000 compounds. About 1,200 (0.4%) were called active. Not shown: some 3% with an inconclusive outcome. Only a selection was taken, and actives are over-represented in it overall. A number with no mark means an inactive call. Calls follow the shape of the dose curve; as a rule, active = well fitted inhibition curve with a large enough effect; inconclusive = small, poorly fitted or top-dose-only effect, or another doubt; inactive = no such curve, though single readings can be large or run the other way.

What follows are compounds tested against Lysosomal alpha-glucosidase (Homo sapiens) (UniProt P10253) (assay: qHTS Assay for Inhibitors and Activators of Human alpha-Glucosidase Cleavage of Glycogen). Conditions: recombinant GAA, glycogen substrate, Amplex Red glucose oxidase fluorescence; series mostly up to 76.3 µM; activity change, negative = inhibition: at the top concentration.
How it was run: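 Recombinant human alpha-glucosidase (4 nM final) hydrolysed bovine liver glycogen (30 ug) for 40 min at 37 C in pH 5.0 citrate/phosphate with 0.01% Tween-20. Released glucose detected by glucose oxidase/Amplex Red, Ex 573/Em 610 nm. Compounds up to 77 uM; AC50 from Hill fits.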
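Also: the screen sought inhibitors and activators.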
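For activity change, negative = inhibition in this document: 0% = full enzyme reaction and -100% = no-enzyme basal signal.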
Potency is read from the fitted curve at half-maximal effect.

In order of falling “activity change, negative = inhibition” value:
1. CC(C)C(=O)Nc1nc2c(s1)CC(C(C)(C)C)CC2 (stereo unspecified)  14.5%
2. CC1=C(C(=O)OCC2CCCCC2)C(c2c(F)cccc2Cl)CC(=O)N1 (stereo unspecified)  14.2%
3. COc1ccc(Cl)cc1NC(=O)CSc1nc(-c2cccs2)cc(C(F)(F)F)n1  12.5%
4. CSc1nc(-c2ccccc2Cl)nc2c1Cc1c(CO)cnc(C)c1O2  11.9%
5. CC(C)Cn1c(=O)c2ccccc2n2c(CCC(=O)N3CCN(c4cccc(Cl)c4)CC3)nnc12  11.2%
6. COc1cccc(C(=O)NC(=O)Nc2ccc(-c3cc(C(F)(F)F)nn3-c3ccccc3)cc2)c1  10.7%
7. COc1ccc(-c2cc(=O)c3c(O)cc(O[C@@H]4O[C@H](CO[C@@H]5O[C@@H](C)[C@H](O)[C@@H](O)[C@H]5O)[C@@H](O)[C@H](O)[C@H]4O)cc3o2)cc1O  9.26%
8. CN(CC(=O)Nc1cccc(C(F)(F)F)c1)S(=O)(=O)c1cccs1  8.76%
9. CCc1nnc(SCc2c(F)cccc2Cl)c2cc3sccc3n12  8.52%
10. Cc1c(NS(=O)(=O)c2ccc(Cl)cc2)c(=O)n(-c2ccccc2)n1C  7.58%
11. CCc1ccc(NC(=O)CCS(=O)(=O)c2cc3c(cc2Cl)NC(=O)CO3)cc1  7.29%
12. COc1ccccc1NC(=O)Cn1cnc2ccc(S(=O)(=O)N3CCC(C)CC3)cc2c1=O  7.07%
13. COc1cccc(NC(=O)N(Cc2cn(C)c3ccccc23)C2CCCCCC2)c1  4.58%
14. O=C(Nc1ccc2nc(SCCOc3ccccc3Cl)sc2c1)c1ccco1  4.09%
15. COc1cc(OC)cc(C(=O)Nc2cc3nn(-c4ccccc4)nc3cc2Cl)c1  0.391%
16. O=C(Nc1ccccc1-c1nc2ccccc2[nH]c1=O)c1cccs1  -0.0999%
17. Cc1c(C(=O)N2CCCC2)oc2c1-c1nn(CC(=O)NCc3ccc(OC(C)C)cc3)cc1CC2  -1.91%
18. CCOc1ccccc1C(=O)NC1(C(F)(F)F)NC(=O)N(CCc2ccc(OC)c(OC)c2)C1=O (stereo unspecified)  -2.56%
19. O=c1c2cccnc2n(Cc2cccc(F)c2)c(=O)n1Cc1ccccc1Cl  -5.47%
20. CCCCN1C(=O)c2[nH]nc(-c3ccccc3O)c2C1c1cccc(OCc2ccccc2)c1 (stereo unspecified)  -8.47%
21. CCN(CCCNC(=O)c1cc2cc3cc(OC)ccc3nc2s1)c1ccccc1  -9.2%
22. COc1ccc2c(c1)Cc1sc(NC(=O)c3ccccc3Br)nc1-2  -9.29%
23. Cc1oc(-c2ccccc2)nc1Cn1c(SCc2cccc(C(F)(F)F)c2)nc2cccnc21  -9.3%
24. COc1ccc2[nH]c3c(c2c1)CCN(C(=O)CCC1CCCC1)C3c1ccc(F)cc1 (stereo unspecified)  -9.42%
25. CCOc1ccc(N(CC)C(=O)c2noc3c2COc2ccc(C)cc2-3)cc1  -9.78%
26. O=C(CSc1nc(-c2cccc(F)c2)[nH]c1-c1ccccc1)Nc1ccc2c(c1)OCO2  -11.3%
27. COc1ccc(NC(=O)CSc2nc3ncccc3[nH]2)c(OC)c1  -12.5%
28. CCOc1ccc(N(CC)S(=O)(=O)N2CCCC(C(=O)Nc3ccc(C(C)=O)cc3)C2)cc1 (stereo unspecified)  -13.1%
29. COc1ccccc1CNc1ccc(-c2nc(-c3ccccc3C)no2)cc1[N+](=O)[O-]  -14.1%
30. CCOc1ccc(N/C=C/C(=O)c2ccccc2)cc1  -14.9%
31. CSc1nc(Nc2ccc(F)cc2)cc(-c2ccccc2)n1  -15%
32. CCOc1ccc(N/C=C/C(=O)c2cc(OC)c(OC)c(OC)c2)cc1  -23.1%
33. CC(=O)c1ccc(NC(=O)c2nc(-c3ccc(C)cc3)n3c2CCCCC3)cc1  -23.7%

For `COc1c(O)cc2oc(-c3ccc(O)c(O)c3)cc(=O)c2c1O`, the Potency was 10 µM (active).
With `Cc1nc(NNC(=O)c2ccccc2)cc(-c2ccccc2)n1` the Potency was 22.4 µM (active).
In the case of `CCCOc1ccc(N/C=C/C(=O)C(C)(C)C)cc1`, the Potency is reported as 31.6 µM (active).
With `Cc1ccc(S(=O)(=O)Nc2ccccc2CNc2c(C)n(C)n(-c3ccccc3)c2=O)cc1` the Potency was 28.2 µM (active).
With `CCOc1ccc(-n2c(O)c(/C=N/Nc3nnc(C)c(=O)[nH]3)c3ccccc3c2=O)cc1` the Potency was 39.8 µM (active).
With `O=[N+]([O-])c1ccccc1Nc1ccc(O)cc1` the Potency was 10 µM (active).
`Cc1csc(NC(=O)NC2(C(F)(F)F)Oc3ccccc3O2)n1` was tested, and the Potency was 8.84 µM (active).
`C/C(=N\Nc1nc2ccccc2[nH]1)c1cccs1` was tested, and the Potency was 25.1 µM (active).
For `C=CC[n+]1c(-c2ccc(C)cc2)csc1NNC(=O)Nc1ccccc1`, the Potency was 25.1 µM (active).
In the case of `Cc1cc(C)n2nc(C(=O)Oc3ccc4c(c3)OCO4)nc2n1`, the Potency is reported as 12.5 µM (active).
With `CCCc1nc2ccccc2c(=O)n1/N=C/c1ccc(O)c(O)c1` the Potency was 11.2 µM (active).

In order of rising “activity change, negative = inhibition” value:
1. C/C(=N\Nc1nc(Nc2ccccc2)nc(N2CCOCC2)n1)c1cccs1  -18.1% [at 76.4 µM]
2. CCOC(=O)COc1cc(O)c2c(=O)cc(-c3ccccc3)oc2c1  -11.3% [at 76.4 µM]
3. Cc1cc(C)n2nc(C(=O)N3CCN(Cc4ccc5c(c4)OCO5)CC3)nc2n1  -7.58% [at 76.4 µM]
4. Cc1[nH]n(-c2cccc(Cl)c2)c(=O)c1/C=N/n1c(C)nc2ccccc2c1=O  -5.44% [at 76.4 µM]
5. O=C(O)c1ccccc1C(=O)Nc1ccccc1[N+](=O)[O-]  -5.21% [at 76.4 µM]
6. COc1ccc(C(=O)NN(C)c2nc(-c3ccccc3)cc(C)c2S(C)(=O)=O)cc1  -3.35% [at 76.4 µM]
7. Cc1csc(NC(=O)Nc2ccccc2[N+](=O)[O-])n1  -2.5% [at 76.4 µM]
8. Cc1ccc(S(=O)(=O)CC(=O)Nc2c(C)n(C)n(-c3ccccc3)c2=O)cc1  4.27% [at 76.4 µM]
9. COc1cc(SC)ccc1C(=O)Nc1nc(C)cs1  5.05% [at 76.4 µM]
10. C=CCNc1scc(-c2ccccc2)[n+]1CC=C  5.77% [at 76.4 µM]
11. O=[N+]([O-])c1ccc(O)c(/C=N/Nc2ccccc2[N+](=O)[O-])c1  6.62% [at 76.4 µM]
12. CCOc1ccc(-n2c(O)c(/C=N/Nc3nc(C)cc(C)n3)c3ccccc3c2=O)cc1  6.76% [at 76.4 µM]
13. Cc1cc(C)n2nc(C(=O)NC(C)(C)C)nc2n1  6.76% [at 76.4 µM]
14. O=c1c2ccccc2ncn1/N=C/c1ccccc1  7.31% [at 76.4 µM]
15. Cn1sc(NC(=O)c2ccccc2)nc1=O  8.91% [at 76.4 µM]
16. CCOc1ccc(-n2c(O)c(/C=N/c3ccnn3Cc3ccncc3)c3ccccc3c2=O)cc1  11.4% [at 76.4 µM]
17. Cc1ccc(NC(=O)Nc2ccccc2)c(Br)c1  11.9% [at 76.4 µM]
